Structures are written as SMILES. Among all 52,000 compounds or so, about 4,300 (8.3%) were called active. What follows is part of a selection rich in actives, with near analogues and random picks from the rest. A number with no mark means an inactive call. No stated cut-off is given here; in the data, active means survival mostly below about 52% (no sharp cut-off); inactive means mostly above about 56%.

This test has as its system DeltatarO mutant. Put plainly: growth inhibition of S. aureus wild type versus tarO mutant, primary screen, teichoic acid synthesis inhibitors, RN4220, OD600 (AID 463173). Particulars: OD600, 18 h, hits give low values, screened at 18.75 µg/mL (by protocol).
For the compound `COc1ccc(-c2nnc(SCc3nnc(-c4ccccc4)o3)o2)cc1OC`, the survival was 73%.
`CCCC(O)c1nc2ccccc2n1CCCCOc1ccc(OC)cc1` (stereo not drawn): the survival is 52%.
Take `CCc1ccc(-c2nc(CS(=O)CC(=O)NCCc3ccc(Cl)cc3)c(C)o2)cc1` (stereo not drawn): the survival is 91%.
As for `Cc1cccc(Cn2c(=O)n(-c3cc(C)cc(C)c3)c(=O)c3oc4ccccc4c32)c1`, the survival is 71%.
As for `COc1cccc(C2c3c(-c4ccccc4O)n[nH]c3C(=O)N2CCc2ccc(OC)c(OC)c2)c1` (stereo not drawn), the survival is 8% (active).
Take `CCOc1ccc(CNC(=O)Cn2c(=O)c3cccn3c3ccc(F)cc32)cc1OC`: the survival is 47%.
`Cc1ccc(C)c(Nc2ncnc3c2cnn3-c2ccc(F)cc2)c1`: the survival was -1% (active).
As to `O=c1c2oc3ccccc3c2n(Cc2ccc(F)cc2)c(=O)n1Cc1ccco1`, the survival was 71%.
The result for `CCc1nnc2c(Nc3cccc(C(C)=O)c3)nc3ccccc3n12` reads 92%; that for `COc1ccc(C(=O)Oc2c(Sc3ccccc3)c(C)nn2-c2ccccc2)c(OC)c1`, 114%.
For `CCN1CCN(c2ncc3c(n2)CCN(Cc2ccccc2C)C3)CC1`, the survival is -1% (active).
Turning to `COc1cccc(N2CC(NC(=O)c3cccs3)CC2=O)c1` (stereo not drawn), the survival was 74%.
Take `COc1ccccc1N1CCN(c2nc3c(S(=O)(=O)c4ccc(C)c(C)c4)nnn3c3ccc(Cl)cc23)CC1`: the survival was 81%.
`Cc1ccc(C)c(Cn2c(-c3cccs3)nc3ccccc32)c1`: the survival was -3% (active).
In the case of `O=C(NC1CCCC1)C1CCCN(S(=O)(=O)c2ccc(-n3cnnn3)cc2)C1` (stereo not drawn), the survival is 72%.
Regarding `Oc1cccc(Nc2nc(-c3ccccc3)nc3ccccc23)c1`, the survival was 10% (active).
Turning to `Cc1ccc2c(c1)N(C(=O)N1CCC(C(=O)NCc3cccs3)CC1)CC(C)O2` (stereo not drawn), the survival is 91%.
Consider `Cc1ccc(NC(=O)Cn2ncn3c(cc4ccccc43)c2=O)cc1F`, for which the survival was 84%.
As for `CC1CCN(S(=O)(=O)c2ccc3c(c2)N(CC(=O)NCC(C)c2ccccc2)C(=O)CO3)CC1` (stereo not drawn), the survival is 64%.
As for `Cc1cccc(C(=O)Oc2c(Sc3ccccc3)c(C)nn2C(C)(C)C)c1`, the survival is 57%.
Next, `O=C(NC12CC3CC(CC(C3)C1)C2)c1cncc(O)c1`: 90%; `CCC(=O)N1c2ccccc2CC1C(=O)NCCc1cc(OC)c(OC)c(OC)c1` (stereo not drawn): 129%; `O=C(c1ccccc1)c1ccccc1NC(=O)c1ccccc1C(=O)O`: 67%.
Next, `CCC(=O)NC1CC(=O)N(c2ccc3c(c2)OCCO3)C1` (stereo not drawn): 82%; `CC(=O)Nc1c(C)nn(-c2ccccc2)c1N1CCC(C(=O)NCc2ccc(Cl)cc2)CC1`: 72%; `COCCCNC(=O)N1[C@H](c2cccs2)[C@@H](C)C(=O)[C@@H](C)[C@@H]1c1cccs1`: 47%.
As to `CC(C)(C)C1CCc2oc3ccc(NS(=O)(=O)c4cc(Cl)ccc4Cl)cc3c2C1` (stereo not drawn), the survival was 73%.
Turning to `COc1ccc(NC(=O)c2ccco2)cc1NC(=O)c1ccc(OC(C)C)cc1`, the survival is 121%.
In the case of `CCCCOC(=O)c1ccc(Nc2ncnc3[nH]ncc23)cc1`, the survival was 55%.
Next, `CCOc1ccc(OCC)c(S(=O)(=O)n2cnc3cc(C)c(C)cc32)c1`: 104%.
As for `COCCNS(=O)(=O)c1ccc(S(=O)(=O)N2CCCCC2)cc1`, the survival was 103%.
The result for `Cc1ccccc1Nc1nc(N)c(C(=O)c2ccccc2Cl)s1` reads 92%; that for `CC(C)Cn1c(-c2ccccc2Cl)nc2ccccc21`, -2% (active); that for `CCS(=O)(=O)c1ccccc1C(=O)N(Cc1cccnc1)c1nc2cc(C)c(C)cc2s1`, 112%.
As to `O=C(Cc1cccs1)Nc1ccccc1`, the survival is 70%.
With `CCc1ccccc1NC(=O)CSc1nccn1C`, the survival is 89%.
In the case of `CC1=C(C(=O)Nc2cccc(Cl)c2C)C2(CCCCCC2)OC1=O`, the survival is 0% (active).
In the case of `Cc1ccc(NC(=O)c2c(C)oc3ncnc(N4CCCCC4)c23)c(C)c1`, the survival is 108%.
For `Cc1ccc(C(=O)c2cn(Cc3ccccc3)c3ccccc3c2=O)cc1`, the survival is 75%.
Take `CCCCC(c1nnnn1C(C)C)N1CCN(c2ccc(F)cc2)CC1` (stereo not drawn): the survival was 85%.
For the compound `CCOC(=O)c1c(C)[nH]c(C)c1S(=O)(=O)N1CCC(C(=O)Nc2ccc(OCC)cc2)CC1`, the survival is -1% (active).
For the compound `CN(C)CCNC(=O)C(=O)NCC(c1ccc2c(c1)OCO2)N1CCOCC1` (stereo not drawn), the survival is 69%.
Next, `CCCn1cc(S(=O)(=O)c2cccc(Cl)c2)c(=O)c2cc(F)c(N3CCN(CC)CC3)cc21`: 115%; `CCOc1ccc(C2=NC(c3cccs3)=Nc3ccc(CC)cc3N2)cc1OCC`: 77%; `COc1ccc(NC(=O)CCSc2nc(-c3ccco3)cc(C(F)(F)F)n2)cc1OC`: 50%.
Next, `CCOC(=O)c1ccc(NC(=O)CCc2c(C)nc3c(-c4ccc(F)cc4)c(C)nn3c2C)cc1`: 61%; `COc1cc(-c2nc(-c3cccc(Cl)c3)c(-c3ccccc3)[nH]2)cc(OC)c1OC`: 126%; `COC(=O)c1cc2sc(Cl)cc2n1Cc1c(C)cc(C)cc1C`: 98%.
Next, `O=c1sc2ccccc2n1CCc1ccccc1`: 104%.
With `CCCCNC(=O)CSc1nc2cc3c(cc2c(=O)n1CCCCCC(=O)NCc1ccc(OC)cc1)OCO3`, the survival is 79%.
`CC(NC(=O)C1CCN(C(=O)c2ccc(-n3ccc4ccccc43)s2)CC1)c1ccccc1` (stereo not drawn): the survival is 79%.
Regarding `Cc1ccc(C(=O)Nc2cc(-c3nc4cc(Cl)ccc4o3)ccc2C)c(C)c1`, the survival is 85%.
As to `CC1CCN(C(=O)c2cnn(-c3ccc(Cl)cc3)c2C2CCN(C(=O)OC(C)(C)C)CC2)CC1`, the survival was 76%.
As to `Cc1ccc(S(=O)(=O)c2nc(-c3ccccc3F)oc2N2CCCCC2)cc1`, the survival was 32% (active).
Regarding `Cc1ccc(Cl)cc1NC(=O)COCc1cc(-c2ccco2)on1`, the survival was 83%.
On to `O=C(O)CCCN1CCCC1=O`, for which the survival is 81%.
Regarding `CC(=O)c1ccc(NC(=O)c2nc(-c3ccccc3)n(-c3ccccc3Cl)n2)cc1`, the survival is 64%.
On to `COc1ccc(S(=O)(=O)N(CCc2ccccc2)CC(=O)Nc2cc(C)ccc2C)cc1`, for which the survival was 48%.
As for `Cn1c(Oc2cccc(Cl)c2)nc2c1c(=O)n(Cc1ccccc1Cl)c(=O)n2C`, the survival is 66%.
With `CC(C)(O)C1Cc2cc(/C=C/C(=O)O)c(O)cc2O1` (stereo not drawn), the survival is 88%.
`Cc1ccc(NC(=O)Cc2coc3c(C)c(C)ccc23)c(C)c1`: the survival was 96%.
Next, `COc1ccc(NC(=O)CN2CCC(n3c(C)nc4cc(F)ccc43)CC2)c(OC)c1`: 104%; `CCNC(=S)Nc1cc(-c2ccc(Cl)cc2)[nH]n1`: 20% (active).
For `Cc1ccc(C(=O)NCC(c2ccco2)S(=O)(=O)c2cccs2)cc1C` (stereo not drawn), the survival is 102%.
In the case of `CCOc1ccc(CCNC(=O)c2cn(-c3ccc(OC)cc3)c(=O)c3ccccc23)cc1OCC`, the survival is 111%.
Turning to `COC(=O)C1C(=O)C2=C(CC1C)Nc1ccccc1NC2c1cc(F)ccc1F` (stereo not drawn), the survival is 82%.
For `Cc1ccc(NC(=O)CSc2nncn2C)c(C)c1`, the survival is 75%.
`COc1ccc(C)cc1NC(=O)C(NS(=O)(=O)c1cccs1)c1ccccc1` (stereo not drawn): the survival is 11% (active).
Next, `CCOC(=O)C1CCCN(S(=O)(=O)c2ccc3c(c2)N(C)C(=O)CC(=O)N3C)C1` (stereo not drawn): 106%.
Turning to `CCc1cccc(NC(=O)c2cc3c(=O)[nH]c4ccccc4c3n2C)c1`, the survival was 89%.
As to `COc1ccc(Nc2ncnc3c2nc2n3CCCC2)cc1Cl`, the survival was 80%.
`CCN(CC)CCOC(=O)c1ccc(NC(=O)CCn2c(=O)oc3ccccc32)cc1`: the survival is 45% (active).
As to `COc1cccc(CCNC(=O)c2c(O)nc3ccccn3c2=O)c1`, the survival was 48% (active).
Consider `Cn1c(-c2ccccc2)cnc1SCc1ccccc1`, for which the survival was 108%.
Regarding `O=C(CCC(=O)N1CC2CCCN2c2ccccc21)NCc1ccccc1Cl` (stereo not drawn), the survival was 69%.
The result for `COc1ccc(-c2nc3ccccc3o2)cc1NC(=O)c1ccc(-c2ccc(C)c(Cl)c2)o1` reads 41% (active); that for `COc1cccc(Cc2nc3ccccc3nc2SCC(=O)Nc2cccc(C)c2)c1`, 94%; that for `CCOc1ccc(-n2c(=O)c3c(C)c(C(=O)N(C)C)sc3n(Cc3cc(C)ccc3C)c2=O)cc1`, 0% (active).
Turning to `COc1ccc(-c2cnnn2-c2ccc(NC(=O)c3ccccc3OC)cc2)cc1`, the survival was 107%.
In the case of `Cc1ccccc1C(=O)N1CCC(c2nc3ccccc3s2)CC1`, the survival was 75%.
As to `CC(=O)N1CCCc2cc(S(=O)(=O)N3CCC(C(=O)NCCC(C)C)CC3)ccc21`, the survival was 91%.
Consider `O=C(NCCc1csc2nc(-c3ccccc3F)nn12)C(=O)Nc1cc(F)ccc1F`, for which the survival was 79%.
In the case of `Cc1ccccc1CS(=O)(=O)Cc1ccc(C(=O)NCCc2ccccc2)o1`, the survival was 86%.
In the case of `CCN(CC)CCN1C(=O)c2ccccc2NC1c1ccccc1F` (stereo not drawn), the survival was 106%.
The result for `Cc1nc2cccnc2n1C1CCN(C(=O)Nc2ccc(Cl)cc2)CC1` reads 81%; that for `Cc1ccc(S(=O)(=O)CC(=O)N2CCN(c3nc4c(F)cccc4s3)CC2)cc1`, -5% (active); that for `N#Cc1cc(C#N)c(SCC(N)=O)nc1N`, 72%.
Regarding `COc1ccc(C)cc1NC(=O)CC1NCCNC1=O` (stereo not drawn), the survival is 76% (active).
As to `CCOc1ccccc1CNC(=O)c1ccc(NC(=O)N2CCSc3ncccc32)cc1`, the survival was 79%.
Regarding `COc1ccc(NC(=O)c2c(NC(=O)c3ccncc3)sc3c2CCC(C(C)(C)C)C3)cc1` (stereo not drawn), the survival was 41% (active).
Next, `COc1ccc(NS(=O)(=O)c2ccc3c(c2)CCN3C(=O)CCC(=O)O)cc1Cl`: 93%.
As to `Cc1ccc(-c2cn3c(n2)sc2cc(C(=O)NCCCc4ccccc4)ccc23)cc1`, the survival is 72%.
With `Cc1ccc(NC(=O)CSc2nc3ccccc3n2CC(=O)N2CCC(C)CC2)cc1C`, the survival was 17% (active).

Values taken from PubChem BioAssay AID463173 (ICCB-Longwood Screening Facility, Harvard Medical School, 2010).
